Source: PubChem BioAssay (NCATS)
Records with an inconclusive call do not appear. Activity calls are given as the source filed them. Unless noted, calls follow the shape of the dose curve; as a rule, active = well fitted curve in the direction sought with a large enough effect; inconclusive = small, poorly fitted or top-dose-only effect, or another doubt; inactive = no such curve, though single readings can be large; an effect the other way counts as inactive or inconclusive.

Experiments:
[1] = qHTS assay for small molecule disruptors of the mitochondrial membrane potential - 1 hr assay (AID 651754; calls by dose curve; also: % is scaled to controls: 0 for no effect and ±100 for the full control effect; nearly all actives have a fitted effect of over 35% in size)
Procedure, shortened: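 HepG2, 2,000 cells/well, overnight attachment; cpd or DMSO 1 hr, 37C/5% CO2; Mito-MPS dye 30 min, 37C; fluorescence monomer (490/535) and aggregate (540/590).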

[2] = qHTS assay for small molecule disruptors of the mitochondrial membrane potential - 5 hr assay (AID 651755; calls by dose curve; also: % is scaled to controls: 0 for no effect and ±100 for the full control effect; nearly all actives have a fitted effect of over 40% in size)
Procedure, shortened: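 HepG2, 2,000 cells/well, overnight attach; cpd or DMSO 5 hr, 37C/5% CO2; Mito-MPS 30 min 37C; fluor 490/535 + 540/590 nm.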

[3] = molecular target: Tumor necrosis factor (Homo sapiens) (UniProt P01375); experiment: qHTS assay to identify small molecules that stimulate Tumor Necrosis Factor-alpha (TNF-alpha) secretion (AID 651757; active = well fitted curve in the direction sought with a large enough effect in the signal ratio; the % refers to the signal ratio; also: 0% is about no effect)
Tumor necrosis factor (Homo sapiens), sequence (P01375 whole entry, looked up): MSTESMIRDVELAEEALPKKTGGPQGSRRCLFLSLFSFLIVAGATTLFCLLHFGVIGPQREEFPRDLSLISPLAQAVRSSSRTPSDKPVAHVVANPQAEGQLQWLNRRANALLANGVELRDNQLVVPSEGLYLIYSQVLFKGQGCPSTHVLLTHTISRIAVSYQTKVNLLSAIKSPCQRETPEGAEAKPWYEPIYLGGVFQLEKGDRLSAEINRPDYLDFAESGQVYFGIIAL
Procedure, shortened: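 Read-out is HTRF, a TR-FRET sandwich of cryptate- and XL665-labeled anti-TNF-alpha antibodies detecting cytokine secreted by THP-1 cells. Cells had been incubated with test compounds at 37 C for 17 hrs beforehand.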

[4] = qHTS assay to identify small molecules that stimulate interleukin-8 (IL-8) secretion (AID 651758; active = well fitted activation curve with a large enough effect in the signal ratio; the % refers to the signal ratio; also: 0% is about no effect)
Procedure, shortened: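 Secreted IL-8 measured by TR-FRET sandwich (cryptate and XL665 antibodies) from THP-1 cells exposed to compound overnight (16 hrs, 37 C).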

[5] = qHTS assay for environmental chemicals that activate the Aryl hydrocarbon Receptor (AhR) signaling pathway (AID 651777); conditions: 1A2-DRE human hepatoma cells, luciferase, 24 h; activation: active compounds read high; also: % of control where 0% means no effect; nearly all actives have a fitted effect of over 15% in size
Procedure, shortened: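 Concentration–response screening used 1,200 1A2-DRE cells per well, 24 hr compound exposure (37 C, 5% CO2), and One-Glo luminescence as the AhR-driven CYP1A2 reporter signal.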

[6] = molecular target: Peroxisome proliferator-activated receptor alpha (Homo sapiens) (UniProt Q07869); experiment: qHTS assay for small molecule agonists of the peroxisome proliferator-activated receptor alpha (PPARalpha) signaling pathway (AID 651778); conditions: PathHunter PPARalpha complementation, chemiluminescence, 6 h; active compounds read high; also: % of control where 0% means no effect
Peroxisome proliferator-activated receptor alpha (Homo sapiens), sequence (Q07869 whole entry, looked up): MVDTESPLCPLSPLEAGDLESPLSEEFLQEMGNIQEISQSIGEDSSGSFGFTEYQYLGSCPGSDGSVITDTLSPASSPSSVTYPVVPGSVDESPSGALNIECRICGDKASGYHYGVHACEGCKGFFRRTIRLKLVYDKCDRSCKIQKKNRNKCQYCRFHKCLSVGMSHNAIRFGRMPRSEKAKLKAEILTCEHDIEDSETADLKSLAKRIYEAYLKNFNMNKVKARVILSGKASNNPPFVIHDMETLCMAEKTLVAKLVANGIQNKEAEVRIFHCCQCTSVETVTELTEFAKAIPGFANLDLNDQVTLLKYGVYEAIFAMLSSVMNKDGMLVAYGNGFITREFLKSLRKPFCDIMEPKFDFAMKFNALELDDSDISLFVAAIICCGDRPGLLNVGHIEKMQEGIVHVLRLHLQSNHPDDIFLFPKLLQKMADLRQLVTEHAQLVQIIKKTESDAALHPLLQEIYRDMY
Procedure, shortened: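 Chemiluminescence from complemented enzyme reported PPARalpha activation in cells after 6 hr of compound treatment at 37 C. The detection reagent was incubated for 60 min at room temperature, and compounds were scored as agonists.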

[7] = molecular target: Nuclear receptor ROR-gamma (Homo sapiens) (UniProt P51449); experiment: qHTS assay for small molecule antagonists of the retinoid-related orphan receptor gamma (ROR-gamma) signaling pathway (AID 651802);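 also: luciferase reporter luminescence driven by ROR response element; series mostly up to about 92 µM; % is scaled to controls: 0 for no effect and ±100 for the full control effect; nearly all actives have a fitted effect of over 60% in size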
Nuclear receptor ROR-gamma (Homo sapiens), sequence (P51449 whole entry, looked up): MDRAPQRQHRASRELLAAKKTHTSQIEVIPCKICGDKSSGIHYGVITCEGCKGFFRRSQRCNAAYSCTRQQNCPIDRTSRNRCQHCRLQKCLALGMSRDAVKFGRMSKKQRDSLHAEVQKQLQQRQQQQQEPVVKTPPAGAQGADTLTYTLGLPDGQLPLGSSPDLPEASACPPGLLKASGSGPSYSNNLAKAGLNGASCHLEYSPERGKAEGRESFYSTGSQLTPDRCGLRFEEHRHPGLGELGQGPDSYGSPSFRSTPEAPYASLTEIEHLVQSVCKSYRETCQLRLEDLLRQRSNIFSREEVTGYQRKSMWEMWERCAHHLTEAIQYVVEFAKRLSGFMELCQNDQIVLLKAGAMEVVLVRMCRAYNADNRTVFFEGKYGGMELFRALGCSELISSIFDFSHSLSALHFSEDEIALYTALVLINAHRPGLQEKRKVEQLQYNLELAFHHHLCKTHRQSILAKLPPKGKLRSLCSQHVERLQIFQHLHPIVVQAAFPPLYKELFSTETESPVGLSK
Procedure, shortened: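 CHO, TET-inducible ROR + RORE-LUC reporter, 1536-well qHTS. Compound pinned, doxycycline added, 16hr 37C/5% CO2. ONE-Glo, 30 min RT, luminescence; signal drop scored as antagonism.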

[8] = qHTS assay for small molecule agonists of the antioxidant response element (ARE) signaling pathway measured by Nrf2-dependant transcriptional activity (AID 720636; active = well fitted curve in the direction sought with a large enough effect in the repeat runs; an effect the other way counts as inactive or inconclusive;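 also: HepG2 cells with an ARE-driven luciferase reporter; % of control where 0% means no effect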)
Procedure, shortened: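 Attachment 6 hr at 37 C, then compound versus DMSO vehicle for 16 hr in ARE-luc HepG2 cells (1% dialyzed FBS); luminescence recorded 30 min after ONE-Glo addition at room temperature.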

[9] = qHTS assay for small molecule antagonists of the retinoid-related orphan receptor gamma (ROR-gamma) signaling pathway - cell viability counter screen (AID 720652; active = well fitted curve in the direction sought with a large enough effect in the repeat runs; an effect the other way counts as inactive or inconclusive;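 also: series mostly up to about 92 µM; compound exposure lasted 16 hr before ATP read; % is scaled to controls: 0 for no effect and ±100 for the full control effect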)
Procedure, shortened: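 Luminescence from CellTiter-Glo after 30 min at room temperature reported cellular ATP as the cytotoxicity measure. Cells were the CHO reporter line with doxycycline-induced ROR-gamma expression, exposed to compound for 16 hr at 37 C.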

[10] = qHTS assay for cell viability of HEK293 cells (AID 743288); conditions: ATP luminescence (CellTiter-Glo), 18 h, active compounds read low; also: % is scaled to controls: 0 for no effect and ±100 for the full control effect; nearly all actives have a fitted effect of over 50% in size
Procedure, shortened: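 Luminescent ATP quantitation served as the viability read-out. Cells (parental HEK293, 2,000/well) received compounds after at least 5 h at 37 C and were exposed for 18 h before a 30 min room-temperature reagent step.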

[11] = qHTS assay for cell viability of the p53RE-bla HCT-116 cell line (AID 743292); also: % is scaled to controls: 0 for no effect and ±100 for the full control effect; nearly all actives have a fitted effect of over 55% in size
Procedure, shortened: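 Compound-exposed HCT-116 (p53RE-bla) cells, 4,000 per well, were kept 16 h at 37 C following a 5 h preincubation. Cell number was estimated from total ATP by CellTiter-Glo luminescence read after 30 min at room temperature.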

[12] = molecular target: Nuclear receptor subfamily 1 group I member 2 (Rattus norvegicus) (UniProt Q9R1A7); experiment: qHTS assay for small molecule activators of the rat pregnane X receptor (rPXR) signaling pathway (AID 651751; call rule not given here; also: 0% is about no effect); conditions: rPXR reporter cells, luciferase (One-Glo), 24 h
Nuclear receptor subfamily 1 group I member 2 (Rattus norvegicus), sequence (Q9R1A7 whole entry, looked up): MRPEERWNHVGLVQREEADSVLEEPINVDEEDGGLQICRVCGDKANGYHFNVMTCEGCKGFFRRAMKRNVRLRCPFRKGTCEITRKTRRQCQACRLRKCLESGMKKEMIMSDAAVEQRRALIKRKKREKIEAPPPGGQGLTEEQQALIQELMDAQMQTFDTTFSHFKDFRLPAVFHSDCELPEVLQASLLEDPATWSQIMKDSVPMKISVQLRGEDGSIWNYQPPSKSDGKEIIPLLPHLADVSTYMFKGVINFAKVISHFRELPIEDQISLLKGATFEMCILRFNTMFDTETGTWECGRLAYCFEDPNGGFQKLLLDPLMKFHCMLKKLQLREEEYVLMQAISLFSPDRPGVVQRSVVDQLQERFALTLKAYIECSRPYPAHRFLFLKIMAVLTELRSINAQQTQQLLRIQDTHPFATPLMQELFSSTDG

[13] = qHTS assay for small molecule activators of the human pregnane X receptor (PXR) signaling pathway (AID 720659; call rule not given here; also: 0% is about no effect)
[14] = qHTS assay for small molecule agonists of the antioxidant response element (ARE) signaling pathway measured by Nrf2-dependant transcriptional activity - cell viability counter screen (AID 720653; active = well fitted curve in the direction sought with a large enough effect in the repeat runs; an effect the other way counts as inactive or inconclusive; also: % is scaled to controls: 0 for no effect and ±100 for the full control effect); conditions: ARE-bla HepG2 viability, CellTiter-Glo ATP luminescence, 16 h; active compounds read low
Procedure, shortened: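 Cytotoxicity counter screen: intracellular ATP quantified by CellTiter-Glo luminescence in the same ARE-bla HepG2 plates, after 16 h compound exposure and a 2 h beta-lactamase substrate step.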

O=C(O)c1ccc(Cl)c(Cl)c1
inactive: Potency [1] | Potency [2] | Potency [3] | Potency [4] | activation [5] 1.84% | max response [6] -5.43% | Potency [7] | outcome [8] | Potency [9] | max response [10] 1.65% | Potency [11] | max response [12] -0.362% | outcome [13]

CC(O)COC(C)(C)C (centres undefined)
inactive: Potency [1] | Potency [2] | Potency [3] | Potency [4] | activation [5] -0.0727% | max response [6] -3.92% | Potency [7] | outcome [8] | Potency [9] | max response [14] 7.93% | Potency [11] | max response [12] 2.3% | outcome [13]

COC(=O)CC#N
inactive: Potency [1] | Potency [2] | Potency [3] | Potency [4] | activation [5] -0.763% | max response [6] -2.71% | Potency [7] | outcome [8] | Potency [9] | Potency [11] | max response [12] -1.86% | outcome [13]

Cc1ccc(C)cc1
inactive: Potency [1] | Potency [2] | Potency [3] | Potency [4] | activation [5] 0.01% | max response [6] -4.74% | Potency [7] | outcome [8] | Potency [9] | max response [14] -7.71% | max response [10] -11.4% | Potency [11] | max response [12] 0.288% | outcome [13]

CCCCCCCCN
inactive: Potency [1] | Potency [2] | Potency [3] | Potency [4] | activation [5] 1.65% | max response [6] -3.65% | Potency [7] | outcome [8] | Potency [9] | max response [14] 1.34% | max response [10] -5.63% | Potency [11] | max response [12] 0.0694% | outcome [13]

CC(=O)c1ccccn1
inactive: Potency [1] | Potency [2] | Potency [3] | Potency [4] | activation [5] -0.723% | max response [6] 0.325% | Potency [7] | outcome [8] | Potency [9] | max response [14] 5.72% | max response [10] -9.54% | Potency [11] | max response [12] 2.33% | outcome [13]

O=C1CCCCC1
inactive: Potency [1] | Potency [2] | Potency [3] | Potency [4] | activation [5] -0.681% | max response [6] -2.26% | Potency [7] | outcome [8] | Potency [9] | max response [14] 5.45% | max response [10] -3.35% | Potency [11] | max response [12] 2.79% | outcome [13]

Nc1cccc([N+](=O)[O-])c1
inactive: Potency [1] | Potency [2] | Potency [3] | Potency [4] | activation [5] 0.683% | max response [6] -2.36% | Potency [7] | outcome [8] | Potency [9] | max response [14] 11.8% | max response [10] -2.77% | Potency [11] | max response [12] -4.93% | outcome [13]

Cc1cccc(C)c1O
inactive: Potency [1] | Potency [2] | Potency [3] | Potency [4] | activation [5] 0.0984% | max response [6] -7.29% | Potency [7] | outcome [8] | Potency [9] | max response [14] 8.44% | max response [10] 0.15% | Potency [11] | max response [12] 2.68% | outcome [13]

CO[Si](CCCNCCC[Si](OC)(OC)OC)(OC)OC
inactive: Potency [1] | Potency [2] | Potency [3] | Potency [4] | activation [5] -0.757% | max response [6] -5.87% | Potency [7] | outcome [8] | Potency [9] | max response [14] -1.66% | max response [10] 5.64% | Potency [11] | max response [12] 4.59% | outcome [13]

c1ccsc1
inactive: Potency [1] | Potency [2] | Potency [3] | Potency [4] | activation [5] -0.706% | max response [6] -6.32% | Potency [7] | outcome [8] | Potency [9] | max response [10] 6.51% | Potency [11] | max response [12] -1.04% | outcome [13]

Cc1ccc(CO)cc1
inactive: Potency [1] | Potency [2] | Potency [3] | Potency [4] | activation [5] -1.15% | max response [6] 4.64% | Potency [7] | outcome [8] | Potency [9] | max response [14] -0.358% | max response [10] 9.52% | Potency [11] | max response [12] 4.72% | outcome [13]

Cc1cc(C)cc([N+](=O)[O-])c1
inactive: Potency [1] | Potency [2] | Potency [3] | Potency [4] | activation [5] 0.689% | max response [6] -0.421% | Potency [7] | outcome [8] | Potency [9] | max response [14] -11.8% | max response [10] 1.12% | Potency [11] | max response [12] 1.37% | outcome [13]

ICCc1ccccc1
inactive: Potency [1] | Potency [2] | Potency [3] | Potency [4] | activation [5] 3.65% | max response [6] -1.29% | Potency [7] | outcome [8] | Potency [9] | max response [14] 3.37% | max response [10] -14.1% | Potency [11] | max response [12] -1.67% | outcome [13]

CCOCC(=O)O
inactive: Potency [1] | Potency [2] | Potency [3] | Potency [4] | activation [5] -0.35% | max response [6] -1.55% | Potency [7] | outcome [8] | Potency [9] | max response [14] 1.2% | max response [10] -0.256% | Potency [11] | max response [12] 1.81% | outcome [13]

Cc1ccccc1C=O
inactive: Potency [1] | Potency [2] | Potency [3] | Potency [4] | activation [5] -0.786% | max response [6] -2.49% | Potency [7] | outcome [8] | Potency [9] | max response [14] -9.4% | max response [10] 5.96% | Potency [11] | max response [12] 1.66% | outcome [13]
